Pf apPOL inh = Pf-apPOL DNA polymerase inhibition; Recombinant Pf-apPOL, molecular beacon fluorescence, 1.5 h; inhibition, % at 10 µM; 210,000 tested, 0.25% active
mHTT CaM bind = disrupts binding of mutant huntingtin to calmodulin; AID 1671202; P42858; inhibition, % at 15 µM; 190,000 tested, 3.6% active; AlphaScreen His-mHTT/GST-CaM binding, luminescence;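 also: 0% = both proteins with DMSO and 100% = one protein alone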
* = called active by the depositor; i = inactive; x = not tested or not shown. Compounds with a hit are over-represented: about 3.5% of the library has one in this group of screens. Rule as the data show it: active = inhibition above about 50%; inactive = the rest.

SMILES	Pf apPOL inh	mHTT CaM bind
Fc1ccc(C2=NNC3=NCCN3C2)cc1F	-2.6	x
C=CCNC(=O)c1ncn(-c2ccc(C)cc2)n1	-2.7	2.5
COc1ccc(OCC(=O)N2CCc3c(c(C(=O)NCc4ccccc4)nn3C)C2)cc1	-12.1	-0.9
Fc1cccc(NCc2ccc3c(c2)OCO3)c1	-7.6	-11.9
COC(=O)c1ccc(Oc2coc3c4c(ccc3c2=O)OCN(Cc2ccccn2)C4)cc1	-36.5	100.2*
COc1ccc(NC(=O)N2CCC(c3nc(C(=O)N(C)C)c(C)o3)CC2)cc1	-6.8	-6.0
Cc1ccsc1C(=O)N1CCC(n2nc(-c3ccsc3)ccc2=O)CC1	2.4	96.2*
COc1ccc(C(=O)NC(c2ccc([N+](=O)[O-])cc2)c2cc(Cl)c3cccnc3c2O)cc1 (stereo unspecified)	-11.9	14.0
COc1ccc(C2CC(C(F)(F)F)n3nc(C(=O)NCc4ccccc4)c(Cl)c3N2)cc1 (stereo unspecified)	-0.6	4.0
CC(=O)Nc1ccc(SC[C@H](CC(C)C)N2CCN(CCc3ccccc3)CCC2=O)cc1	-3.5	49.6
COc1ccc(C(=O)N2CCc3c(c(C(=O)NCc4ccccc4)nn3C)C2)cc1	-10.4	55.8*
COc1ccc(-n2c(C)ccc2C)c(N)c1	-2.4	54.2*
O=C1C[C@@H]2CCN3C(=O)CCC[C@@H]([C@H]23)[C@@H]1Cc1ccccc1	-4.9	1.9
O=C(Nc1ccccc1C(=O)Nc1ccccc1C(=O)O)c1ccccc1	-21.3	80.5*
Cc1cc(N2CCCCC2)nc2ccc(NC(=O)/C=C/c3cccs3)cc12	-5.4	33.0
Cc1ccc(F)cc1NC(=O)CSc1cccc2cccnc12	0.2	2.7
O=C(O)COc1ccc(N=Cc2nc(-c3ccc(Br)cc3)oc2O)cc1	-4.5	2.0
Fc1ccc(CSc2nc(SCc3ccc(F)cc3)nc(SCc3ccc(F)cc3)n2)cc1	x	-5.5
CC1=NN(c2cccc(Cl)c2)C(=O)/C1=C/c1ccc(-c2ccc(C(=O)O)c(Cl)c2)o1	-6.4	52.0*
O=C(Nc1ccc(-c2nc3ccccc3s2)cc1)c1ncn[nH]1	-6.2	54.5*
COc1c(Cl)cc(/C=C2\C(=O)NN(c3ccccc3)C2=O)cc1Cl	-6.2	96.0*
COc1ccc(OC)c(-n2c(CCC(=O)O)ccc2-c2cccs2)c1	4.8	16.0
O=[N+]([O-])c1ncn(Cc2cccc(Br)c2)n1	3.4	-2.8
CCN(Cc1ccccc1)S(=O)(=O)c1c(C)cc(Cl)nc1Cl	-0.7	-63.0
CC(=O)N1CCc2sc(S(=O)(=O)N3CCN(c4ccccc4)CC3)cc2C1	-3.0	12.1
SMILES	Pf apPOL inh	mHTT CaM bind
CC(C)(C)c1ccc(C2=NC(=O)C(CC(=O)O)S2)cc1 (stereo unspecified)	38.5	x
CC1CN(C2=NC(=O)/C(=C/c3cn[nH]c3-c3ccccc3)S2)CC(C)O1 (stereo unspecified)	65.7*	3.0
O=C1Nc2ccccc2/C1=N\N1C(=O)C2C=CC=CC2C1=O (stereo unspecified)	x	i
CCCCC(=O)Nc1c2c(nn1-c1ccc([N+](=O)[O-])cc1)CSC2	-0.5	11.0
Cn1c(NN)nc2sc3c(c2c1=O)CC(C)(C)OC3	-4.0	36.1
COc1ccc(-n2nc3c(c2NC(=O)c2ccccc2)CSC3)cc1	-1.4	31.0
COC(=O)C(Cc1c[nH]c2ccccc12)N=Cc1ccccc1 (stereo unspecified)	-11.2	x
O=C(O)c1ccc(C2Nc3ccc(F)cc3C3C=CCC32)cc1 (stereo unspecified)	-7.6	79.0*
NC(=O)C(=O)Nc1nc(-c2ccccc2)cs1	-2.0	0.1
Cc1nc2c(C(=O)NC3CCCC3)cnn2c(C)c1Cc1cccc(Br)c1	-0.1	10.0
COCCCNC(=O)c1cnn2c(C(F)(F)F)cc(-c3ccccc3)nc12	-5.6	5.0
CCN(Cc1ccccc1)S(=O)(=O)c1ccc(C(=O)Nc2nnc(C3CC3)o2)cc1	-63.0	72.0*
CCCCC(=O)NC(c1ccc([N+](=O)[O-])cc1)c1ccc2cccnc2c1O (stereo unspecified)	3.0	100.0*
CCOc1cccc2c1OC(c1ccc(OC)cc1)N1N=C(c3ccc(C)o3)CC21 (stereo unspecified)	-14.5	81.0*
Cc1cccc(-c2noc(Cc3nc(-c4ccccc4)cs3)n2)c1	-2.8	-88.2
CCc1cccc(NS(=O)(=O)c2ccc(C)cc2)c1	1.9	-19.9
CCOc1ccc(N2C(=O)S/C(=C\c3ccc(C)o3)C2=O)cc1	4.2	2.0
CC(C)c1ccc(OCC(=O)NC2CCCCC2)cc1	1.7	-13.8
Cc1ccc(-n2cc(-c3ccccc3)c3c(NCC4CCCO4)ncnc32)cc1 (stereo unspecified)	-10.7	56.0*
CCCC(=O)NC(c1ccccc1OC)c1ccc2cccnc2c1O (stereo unspecified)	6.8	99.0*
COc1ccc(-c2ccc[nH]2)cc1	-31.4	62.1*
Cc1ccc(C(C)C)c(Oc2ccc(N3C(=O)CCCC3=O)cc2)c1	-4.5	6.5
CN(C)CCNC(=O)C1CCN(c2nc3ccccc3o2)CC1	-15.8	1.0
Cc1cccc(CN2CCCn3nc(C(=O)NCCCN4CCOCC4)cc3C2=O)c1	-2.2	-2.5
CCN(CC)CCC(c1cc(OC)c(OC)c(OC)c1)c1c(OC)cc(OC)c2c(C)cc(=O)oc12 (stereo unspecified)	-13.3	15.9
SMILES	Pf apPOL inh	mHTT CaM bind
COc1ccc(OC)c(CNc2ccc(F)c(Cl)c2)c1	-1.3	30.0
CC(=O)N1CCc2ccccc2C1C(=O)NCc1ccccc1C (stereo unspecified)	-0.3	7.3
Cc1cc(C(=O)Nc2cccc(-c3nc4ccccc4s3)c2)on1	53.7*	-2.0
CCN(CC)c1ccc(/C=C2/C(=O)N(c3ccc(C)c(C)c3)N=C2C)cc1	-1.1	86.0*
O=C(Cc1ccc(Cl)cc1)NCc1cccnc1	9.8	-1.8
COc1cc(CNc2ccc3[nH]ncc3c2)c([N+](=O)[O-])cc1OC	6.9	58.1*
Cc1cccc[n+]1C1C(c2ccccc2)C(C#N)=C(C(C#N)C#N)NC1(O)C1CC1 (stereo unspecified)	5.6	13.0
CCN(CC)CCC(c1ccc(OC)cc1)c1c(OC)cc(OC)c2c(C)cc(=O)oc12 (stereo unspecified)	-7.2	14.4
Cc1c(Cc2ccccc2)sc(NC(=O)CCC(=O)O)c1C(N)=O	0.5	3.8
O=[N+]([O-])c1cc(C=Nc2ccc3nc(-c4ccccc4)[nH]c3c2)c(O)c([N+](=O)[O-])c1	-3.6	19.0
Cc1cc(Cl)ccc1OCC(O)CN1CCN(c2ccccc2)CC1 (stereo unspecified)	-4.4	93.4*
CCOc1c(Br)cc(/C=C2\C(=O)NN(c3ccc(F)c(Cl)c3)C2=O)cc1OC	1.1	81.0*
O=S(=O)(NCCCCCc1nc2ccccc2[nH]1)c1ccc(Cl)c(Cl)c1	-4.1	66.0*
CCc1nc2c(NC(=O)c3cc(F)cc(F)c3)cccn2n1	-3.0	-5.6
Cn1nc(-c2cccs2)nc2c(=O)n(C)c(=O)nc1-2	-3.0	-1.0
CC(C)c1cc(C2CCCN2C(=O)c2ccc(F)cc2)on1 (stereo unspecified)	2.4	-2.2
COc1ccc(OC)c(NC(NC(=O)c2ccco2)C(=O)c2ccc(Cl)cc2)c1 (stereo unspecified)	-5.5	67.0*
COc1ccc(/C=C/C(=O)Nc2ccc3nc(N4CCN(C)CC4)cc(C)c3c2)cc1OC	-2.4	51.0*
CCN1CCN(C2CCN(C(=O)c3cc(C)cc(C)c3)CC2)C1=O	-1.8	95.5*
